Screens: PubChem, National Center for Advancing Translational Sciences (NCATS)
Many of the other results were omitted from the sample, so hits are more common in it than they were.
Pf Dd2 growth: blocks in vitro growth of P. falciparum Dd2; P. falciparum Dd2 growth, SYBR Green, 72 h; Potency, µM (doses to about 28.9 µM), for inactives: at the top dose activity, negative = inhibition, hits mostly inhibitors; actives 4.3% (n = 120,000); active = well fitted inhibition curve with a large enough effect;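 note: plate controls were DMSO vehicle for no effect and reference drug for full effect; nearly all actives have a fitted effect of over 65% in size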
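Infected erythrocytes (Dd2, 0.3% parasitemia, 2.5% hematocrit final) are added to compound in RPMI-1640/Albumax II medium, grown 72 h at 37C in low oxygen, then lysed with saponin/Triton-X containing SYBR Green and read by fluorescence.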
Numbers without * were called inactive; [ ] = dose if it differs, or a comment. Potency is the fitted concentration of half-maximal effect.

What do the screens show for `COc1ccc(NC(=O)C(c2ccc(C)cc2)N(C)C(=O)/C=C\c2ccc3c(c2)OCO3)cc1` (stereo not drawn)?
Pf Dd2 growth: -25%

What do the screens show for `CCCc1ncncc1C(=O)N1C[C@@H](C)[C@](O)(C2CC2)C1`?
Pf Dd2 growth: -1%

How did CNC(=O)[C@H]1C[C@H](Oc2cccnc2)CN1C(=O)Cc1cccc(C)c1 do in these assays?
Pf Dd2 growth: -8%

Results for COc1ccc(N2CCN(C(=O)CSc3nc(-c4ccccc4)no3)CC2)cc1 ?
Pf Dd2 growth: 2.8µM*

How did CCN(CC)C(=O)[C@@H]1CCC[C@@H](NC(=O)Nc2c(C)noc2C)CN(C)C(=O)C1 do in these assays?
Pf Dd2 growth: 27%[44.1 µM]

Results for CCN(CC)C(=O)N1CCCC(Cc2ncc(C)n2Cc2ccc(F)cc2)C1 (stereo not drawn) ?
Pf Dd2 growth: 3.5µM*

How did CN1C(=O)c2ccccc2Sc2ccc(NC(=O)Nc3ccccc3F)cc21 do in these assays?
Pf Dd2 growth: -14%

What do the screens show for `O=C(CCc1ccnc(N2CCOCC2)c1)N1CCN(C(=O)c2ccco2)CC1`?
Pf Dd2 growth: 34%

How did CCN(CC)S(=O)(=O)c1ccc(NC(=O)Cn2ncc3c([nH]c4ccccc43)c2=O)cc1 do in these assays?
Pf Dd2 growth: 45%

How did CCCS(=O)(=O)N1CCC(C(=O)N2CCCCCCNC(=O)CC2)CC1 do in these assays?
Pf Dd2 growth: -6%

Results for O=C(c1ccc(Cl)cc1)N1CC2(CCN(Cc3ccc(Cl)cc3)CC2)Cc2ccccc21 ?
Pf Dd2 growth: 13µM*

What do the screens show for `CNC(=O)c1ccc2c(c1)n(Cc1ccc(OC)cc1)c(=O)c1ccnn12`?
Pf Dd2 growth: -20%

What do the screens show for `CCNc1nc2c(c(=O)[nH]c(=O)n2C)n1CC(O)COc1ccc(Cl)cc1Cl` (stereo not drawn)?
Pf Dd2 growth: -13%

What do the screens show for `CC(C)n1cnnc1CN(C)Cc1cn(-c2ccccc2)nn1`?
Pf Dd2 growth: -14%

What do the screens show for `COc1ccc(CCNC(=O)c2ccc(Nc3nc4ccccc4n4nnnc34)cc2)cc1OC`?
Pf Dd2 growth: 8.9µM*

Results for COc1ccc(-c2cnnn2-c2ccc(NC(=O)c3ccc(S(=O)(=O)N(C)C)cc3)cc2)cc1 ?
Pf Dd2 growth: inactive

What do the screens show for `Cc1nn(-c2ccccc2)c(Oc2ccccc2F)c1CCC(=O)NCC1CC1`?
Pf Dd2 growth: inactive

What do the screens show for `O=C1c2[nH]nc(-c3ccccc3)c2C(c2ccccc2)N1c1cccc(C(F)(F)F)c1` (stereo not drawn)?
Pf Dd2 growth: inactive

What do the screens show for `CCOc1ccc(NC(=O)Cn2c(=O)n(CC3CCC(C(=O)NCCc4ccccc4)CC3)c(=O)c3ccccc32)cc1` (stereo not drawn)?
Pf Dd2 growth: -10%

What do the screens show for `Cc1ccc2c(c1)c(=O)c(C(=O)c1ccc3c(c1)OCO3)cn2Cc1ccc(Cl)cc1`?
Pf Dd2 growth: 13µM*

Results for COc1cccc(C(=O)NC(C(=O)N2CCCCC2)C2CCN(C(=O)c3cccc(F)c3)CC2)c1 (stereo not drawn) ?
Pf Dd2 growth: 8.9µM*

Results for O=C(Nc1ccc2c(c1)C(=O)N1CCC[C@H]1C(=O)N2)c1cc(-c2cccnc2)n[nH]1 ?
Pf Dd2 growth: -19%

What do the screens show for `O=C(Cn1nc2c(cc1=O)CCCC2)Nc1ccc(N2CCCS2(=O)=O)cc1`?
Pf Dd2 growth: -5%

Results for COCCN1C(=O)c2ccccc2C(C(=O)NCc2ccccc2)C12CCCCC2 (stereo not drawn) ?
Pf Dd2 growth: -28%

How did Cc1ccc(C(=O)N2CCCC3(CCNCC3)CC2)cc1Cl do in these assays?
Pf Dd2 growth: -14%

How did O=C1CCCCN1CCCC(=O)N1CCOC(CC2CCCCC2)C1 (stereo not drawn) do in these assays?
Pf Dd2 growth: 1%

How did Cn1ncc(N2CCC(NC(=O)CC3CCCC3)CC2)cc1=O do in these assays?
Pf Dd2 growth: -11%

What do the screens show for `CCNc1ncnc2sc3c(c12)CCN(Cc1ccc[nH]1)C3`?
Pf Dd2 growth: 1µM*

What do the screens show for `COc1ccc(F)c(-c2nc(COc3ccc(-n4cnnc4)cc3)c(C)o2)c1`?
Pf Dd2 growth: -18%

Results for Fc1ccc(C2Cn3nnc(-c4nc(-c5cccc(Cl)c5)no4)c3CO2)cc1 (stereo not drawn) ?
Pf Dd2 growth: 8%

Results for CN1CCC(NC[C@H]2COCc3nc4cccnc4n32)CC1 ?
Pf Dd2 growth: -13%[44.1 µM]

Results for Cc1cc(-c2cc3c(nc2-c2ccccc2)nc(C(=O)NCCN(C)C)n3C)ccn1 ?
Pf Dd2 growth: -20%[44.1 µM]

What do the screens show for `O=C(NCc1ccco1)[C@@H]1Cc2nc[nH]c2CN1Cc1ccc(C(F)(F)F)cc1`?
Pf Dd2 growth: -9%[44.1 µM]
